For 62 compounds, Potency and activity change, negative = inhibition results are on record in PubChem BioAssay AID651820 (National Center for Advancing Translational Sciences (NCATS), 2012).

The structures appear in SMILES notation. Hit rate of the full screen: of about 340,000 compounds, about 12,000 (3.5%) were called active. Another 18% or so got no clear call; they are omitted. Calls follow the shape of the dose curve; as a rule, active = well fitted inhibition curve with a large enough effect; inconclusive = small, poorly fitted or top-dose-only effect, or another doubt; inactive = no such curve, though single readings can be large or run the other way. Shown is part of a subset that was picked to be rich in actives. Where a call stands in place of a potency, no number is given.

The nature of the test: qHTS Assay for Inhibitors of Hepatitis C Virus (HCV). The note with it: Huh7.5.1 HCVcc-Cre infection, luciferase reporter, 44 h; series mostly up to 41.8 µM. The text has this: Hepatitis C virus (HCV) infects about 200 million people in the world. Many infected people progress to chronic liver disease including cirrhosis with a risk of developing liver cancer. To date, there is no effective vaccine for hepatitis C. Current therapy based on interferon is only effective in about half of the patients and is associated with significant adverse effects. The fraction of people with HCV who can complete a successful treatment is estimated to be no more than 10 percent. Recent development of direct-acting antivirals against HCV, such as protease and polymerase inhibitors, is promising but still requires combination with peginterferon and ribavirin for maximal efficacy. In addition, these agents are associated with high rate of resistance and many have significant side effects. Due to the lack of a culture system for infectious HCV, the search for new HCV drugs has been greatly hampered. […] High-throughput screening (HTS) with an infectious HCV system would cover the complete spectrum of potentially druggable targets in all stages of HCV lifecycle, and would have more biological relevance than other cell-based assays. Moreover, targeting several key processes in the viral life cycle may not only increase antiviral efficacy; more importantly, it may also reduce the capacity of the virus to develop resistance to the compound. The goal of this project is to identify novel HCV inhibitors as new therapies for hepatitis C, using a highly sensitive and specific assay platform which is based on a HCV infectious cell culture system established in the laboratory and adapted for high-throughput HCV drug screen. NIH Chemical Genomics Center [NCGC] NIH Molecular Libraries Probe Centers Network [MLPCN] MLPCN Grant: MH095511 Assay Submitter (PI): Jake Liang, NIDDK
The assay will start with plating 1,000 cells/well in 3 µL volume and culture for 4 h. Then 23 nL of compounds from the library collection will be added to each well, followed by adding 2.5 µL of HCVcc-Cre virus (~ 0.5 moi) and further cultured for 44 h before the luciferase assay. A volume of 4.5 µL luciferase substrates will be added to each well and the plates will be incubated at room temperature for 15 min. and then read for 15 sec. for the luciferase activity
A general note: qHTS replaces the single test concentration by a dilution series.
With `CC(=O)CSc1nc(CCc2ccccc2)c(C#N)c(=O)[nH]1`, the Potency result was “inactive”.
Turning to `C#CCOCCOCCOCCNc1nc(N2CCN(C(=O)Cn3cc(CCO)nn3)CC2)nc(N2CCN(C(=O)[C@H](CCCCN)n3cc(CCCC)nn3)CC2)n1`, the activity change, negative = inhibition is -0.907% [at 8.37 µM] (inactive).
Regarding `COc1ccccc1OCCn1c(SCC(N)=O)nc2ccccc21`, the Potency result is “inactive”.
Still for that read-out and setting: then `CCOC(=O)c1ccc(NC(=O)Cn2nnc(-c3ccc(C)cc3)n2)cc1`, with “inactive”; and `O=C(Nc1cccc(-c2cscn2)c1)C1CCN(Cc2ccsc2)CC1`, with “inactive”.
Same read-out and setting: then `COCCN(Cc1cc2cc3c(cc2nc1Cl)OCO3)C(=O)c1cccc(C)c1`, with 12.6 µM (active).
In the case of `Cn1c(=O)n(C)c2cc(S(=O)(=O)N3CCCc4ccccc43)ccc21`, the Potency entry was “inactive”.
With `Cc1ccccc1NC(=O)Cc1nc(COC(=O)c2cccnc2Cl)cs1`, the Potency result is “inactive”.
Still for that read-out and setting: then `Cc1ccc(C)c(OCC(=O)N2CCN(C(=O)c3ccco3)CC2)c1`, with “inactive”.
Consider `COc1cccc(-c2nc3cc(C)ccc3o2)c1`, for which the Potency result was “inactive”.
For the compound `COc1cc(NC(=O)COC(=O)c2cc(S(=O)(=O)N3CCOCC3)ccc2F)cc(OC)c1`, the Potency entry is “inactive”.
The same measure, in the same setting: then `COc1ccc(S(=O)(=O)N2CCOCC2)cc1NC(=O)Cc1c(F)cccc1Cl`, with “inactive”.
Turning to `COC(=O)C1=C(C)N(Cc2ccccc2)C(=NCCCOC(C)C)N[C@H]1c1ccccc1`, the Potency result was “inactive”.
`CN(C(=O)c1cccc(NC(=O)Cc2cccc(NC(=O)C3CCCN(C(=O)C4CC4)C3)c2)c1)C1CCC1` (configuration not stated): the activity change, negative = inhibition was -22.6% [at 8.37 µM] (inactive).
Turning to `Cc1ccc(S(=O)(=O)NC2CCCCCC2)cc1`, the Potency entry is “inactive”.
The same measure, in the same setting: then `CN(C(=O)c1ccc(NC(=O)Cc2cccc(NC(=O)C3CCN(C(=O)c4ccccc4)CC3)c2)cc1)C1CC1`, with 0.562 µM (active).
`O=C(Nc1ccc2c(c1)C(=O)OC2)Nc1cccc2ccccc12`: the Potency entry was “inactive”.
Still for that read-out and setting: then `Cc1[nH]c2ccccc2c1C(=O)C(C)Sc1nnc(C2CC2)o1` (configuration not stated), with “inactive”; and `CC1(C)Cc2ccccc2/C(=C/C(=O)c2ccccc2)N1`, with 14.1 µM (active); and `COc1cccc(-n2c(SCC(=O)NC3CCS(=O)(=O)C3)nc3ccccc3c2=O)c1` (configuration not stated), with “inactive”.
As to `C[C@H](O)[C@@H]1C(=O)N2CCc3ccc(N4CCOCC4)cc3[C@@H]2C[C@@H]1N(C)C(=O)C(C)(C)C`, the activity change, negative = inhibition is -22.9% [at 8.37 µM] (inactive).
Consider `Cc1ccc(NC(=O)CC(=O)Nc2ccc(C)cc2)cc1`, for which the Potency entry was “inactive”.
Still for that read-out and setting: then `Cc1ccc2nc(Nc3ccccc3O)nc(-c3ccccc3)c2c1`, with “inactive”; and `COc1ccccc1CNC(=O)CCCN1C(=O)NC2(CCCC2)C1=O`, with “inactive”.
Regarding `N#Cc1c2c(c(-c3ccccc3)[nH]c1=O)CCCC2`, the Potency entry is “inactive”.
Still for that read-out and setting: then `CCCn1cc(SCC(N)=O)c2ccccc21`, with “inactive”; and `COc1cc(NC(=S)NCc2ccco2)c(OC)cc1Cl`, with “inactive”.
`Cc1cc(NC(=O)C(C)N2C(=O)c3ccccc3S2(=O)=O)no1` (configuration not stated): the Potency entry is “inactive”.
As to `CC(C)OC(=O)c1ccc(NCc2cc(O)ccc2O)cc1Cl`, the Potency is 6.31 µM (active).
On the same count and under the same terms, then `Cc1ccsc1C(=O)NNC(=O)COc1ccc(Br)cc1`, with “inactive”; and `Cc1ccccc1OCC(O)CN1CCN(c2ccccn2)CC1` (configuration not stated), with “inactive”.
Same read-out and setting: then `COc1ccc(-c2nc3cc([N+](=O)[O-])ccc3o2)cc1OC`, with “inactive”.
Still for that read-out and setting: then `Cc1ccc(S(=O)(=O)Nc2nc(CN3CCOCC3)nc3sc(C)c(C)c23)cc1`, with “inactive”.
Regarding `O=C(O)c1ccc(NN=CC2=C(N3CCOCC3)/C(=C/c3ccccc3)CC2)cc1`, the Potency result was “inactive”.
Still for that read-out and setting: then `CC1CN(Cc2ccccc2)C(=S)NC1=O` (configuration not stated), with “inactive”.
`CN(C)c1ccc(/C=N\S(=O)(=O)c2ccccc2)cc1`: the Potency entry is “inactive”.
For `COc1ccc(CCNC(=O)COc2cc(C)cc3oc(=O)c(C)c(C)c23)cc1OC`, the Potency entry was “inactive”.
Same read-out and setting: then `CN(CC(=O)Nc1ccc(N2CCOCC2)cc1)CC(=O)Nc1ccccc1[N+](=O)[O-]`, with “inactive”; and `CCOC(=O)N1CCN(C(c2cccnc2)c2ccc3cccnc3c2O)CC1` (configuration not stated), with “inactive”; and `Clc1nc(NC2CCCC2)nc(N2CCOCC2)n1`, with 14.1 µM (active).
On to `Cc1ccc(F)cc1NC(=O)CSCc1c(C)noc1C`, for which the Potency result is “inactive”.
On the same count and under the same terms, then `COc1cccc(COC(=O)C2CCN(S(=O)(=O)c3cccs3)CC2)c1OC`, with “inactive”; and `Cn1c(SCC(=O)N2CCCc3ccccc32)nc2ccccc2c1=O`, with 12.6 µM (active).
Take `COc1ccc(-n2nc(C(=O)NCC(=O)N3CCCCCC3)c3ccccc3c2=O)cc1Cl`: the Potency was 11.2 µM (active).
On the same count and under the same terms, then `CCOC(=O)C1=C(C)N=C2c3ccccc3C(=O)C2C1c1ccc(Br)cc1` (configuration not stated), with “inactive”; and `CCCCNC(=O)C(C)N(CCN(C)C)C(=O)CCCCCN1C(=O)NC(c2ccc(Cl)cc2)C(C(=O)OCc2ccccc2)=C1C` (configuration not stated), with 11.2 µM (active); and `CC[C@@H]1CCCCc2ccccc2[C@@H](C(=O)C[C@H](O)CC(C)=O)OC1=O`, with “inactive”.
For `O=C(c1ccc2c(c1)N(Cc1ccc(F)cc1)C(=O)c1ccccc1S2(=O)=O)N1CCN(c2ccccn2)CC1`, the Potency is 25.1 µM (active).
Still for that read-out and setting: then `O=C(NCC1CCCCC1)NCC1CCCCC1`, with “inactive”.
In the case of `Fc1ccc2[nH]c3c(N4CCSCC4)ncnc3c2c1`, the Potency is 6.31 µM (active).
Consider `COc1ccccc1CN(C)C(=O)c1cc2ccccc2o1`, for which the Potency entry is “inactive”.
On to `Cc1nc2sc(C(=O)c3ccccc3)c(N)c2c2c1CCCC2`, for which the Potency was 25.1 µM (active).
Still for that read-out and setting: then `CCCCNC1(C#N)CCN(Cc2ccccc2)CC1`, with “inactive”; and `COc1ccccc1OCCNc1cc(N2CCOCC2)ccc1[N+](=O)[O-]`, with 14.1 µM (active); and `Cc1ccc(-n2c(SCC(=O)N3c4ccccc4Sc4ccccc43)nnc2-c2ccncc2)cc1`, with “inactive”.
On the same count and under the same terms, then `COc1ccc2oc(N)nc2c1`, with “inactive”.
For the compound `CC1CC(C)(C)CC2(C1)NC(=O)N(CC(=O)Nc1nccs1)C2=O` (configuration not stated), the Potency entry was “inactive”.
On the same count and under the same terms, then `COc1ccc2nc(NC(=O)c3ccc(Br)s3)sc2c1`, with “inactive”; and `COc1ccc(CNCCc2ccc3c(c2)OCO3)c(OC)c1OC`, with “inactive”.
On to `COc1ccc(S(=O)(=O)N2CCCCC2)cc1NC(=O)C1CC(=O)N(c2ccc3c(c2)OCCO3)C1` (configuration not stated), for which the Potency result is “inactive”.
On the same count and under the same terms, then `Cc1ccccc1OCC(=O)Nc1ccc(N2CCN(C(=O)C(C)C)CC2)c(Cl)c1`, with 31.6 µM (active).
Still for that read-out and setting: then `C=CC[C@H](CC(=O)NCCO)C(=O)N[C@@H](COC(=O)[C@@H](CC=C)Cc1ccc(F)cc1)Cc1c[nH]c2ccccc12`, with “inactive”.
